KLK7 zymogen act = proKLK7 zymogen activators, primary screen, biochemical, fluorescence intensity | Kallikrein-7 (Homo sapiens), P49862 | purified proKLK7, EDANS-DABCYL substrate fluorescence; 100% is mature enzyme control, 0% vehicle | activation, % at 7 µM | actives 0.9% (n = 370,000) | AID 652039, 2013;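 active means activation above the mean of all tested compounds plus 3 SD, computed per campaign excluding outliers beyond control limits, cut at about 13% in these data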
PLC-beta3 inh = human PLC-beta3 inhibitors, primary screen, biochemical, fluorescence; AID 720704, 2013; actives 0.18% (n = 370,000); Purified PLC-beta3, fluorogenic substrate; 1-phosphatidylinositol 4,5-bisphosphate phosphodiesterase beta-3 (Homo sapiens), Q01970; inhibition, % at 12.2 µM; in the data active means inhibition above about 11%
PLC-gamma1 inh = PLC-gamma1 enzyme inhibitors, primary screen, biochemical, fluorescence, purified enzyme; 1-phosphatidylinositol 4,5-bisphosphate phosphodiesterase gamma-1 (Homo sapiens), P19174; AID 720700, 2013; inhibition, % at 12.2 µM; actives 0.84% (n = 370,000); fluorogenic substrate; in the data active means inhibition above about 9.5%
ADAM17 inh = ADAM17 inhibitors, primary screen, biochemical, QFRET; Disintegrin and metalloproteinase domain-containing protein 17 (Homo sapiens), P78536; recombinant ADAM17, EDANS/DABCYL FRET peptide cleavage; inhibition, % at 6.95 µM; actives 0.83% (n = 370,000); AID 720648, 2013;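 active means inhibition above the mean of compounds lying between control limits plus 3 SD, set per campaign, cut at about 8.5% in these data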
ADAM10 inh = human ADAM10 inhibitors, primary screen, biochemical, QFRET, HTS; recombinant ADAM10, EDANS/DABCYL FRET peptide cleavage, 3 h; inhibition, % at 7 µM; AID 720582, 2013; actives 0.62% (n = 370,000);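 active means inhibition above a per-campaign cutoff equal to the mean of compounds falling between control-based bounds plus 3 SD, cut at about 20% in these data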
ADAM10 confirm = human ADAM10 inhibitors, confirmation, biochemical, QFRET, triplicate. shares compounds with ADAM10 inh. ADAM10 QFRET peptide cleavage, EDANS fluorescence. inhibition, % at 6.95 µM. actives 1% (n = 2,100);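 active means inhibition above about 20% chosen separately for each screening run, limit read from the data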
ADAM17 ctr = ADAM17 inhibitors, counter-screen for ADAM10 exosite inhibitor project, biochemical, QFRET, high throughput | shares compounds with ADAM10 inh | ADAM17 QFRET peptide cleavage, EDANS fluorescence | inhibition, % at 6.95 µM | actives 0.5% (n = 2,100) | AID 743214, 2013;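 active means mean triplicate inhibition above the solvent-only control wells' mean plus 3 SD, cut at about 12% in these data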
ADAM10 ctr = ADAM10 inhibitors, counter-screen for ADAM17 exosite inhibitor project, biochemical, FRET, human ADAM10; inhibition, % at 6.95 µM; actives 47% (n = 2,900); recombinant ADAM10, EDANS/DABCYL FRET peptide cleavage, 3 h; AID 743256, 2014; shares compounds with ADAM17 inh;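 active means mean inhibition over the triplicate runs exceeds the activity threshold set in the earlier primary screen, cut at about 20% in these data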
ADAM17 confirm = ADAM17 inhibitors, hit retest, confirmation, biochemical, QFRET peptide cleavage; shares compounds with ADAM17 inh; recombinant ADAM17, EDANS/DABCYL QFRET peptide cleavage; inhibition, % at 6.95 µM; actives 65% (n = 2,900);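 active means mean inhibition across replicates above the hit cutoff set in the primary screen, cut at about 8.5% in these data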
Each line names hits and unclear results; the compound was inactive in the other large screens (follow-up assays come after a bar, where shown). In the library only some 2.9% were active in any assay of this set; here they are far more common.

O=C(c1ccc(COc2ccc(Cl)cc2)o1)N1N=C(C(F)F)CC1(O)C(F)F (stereo not drawn)	ADAM17 inh 13, ADAM10 inh 34 | ADAM10 confirm inactive | ADAM17 ctr inactive | ADAM10 ctr inactive | ADAM17 confirm inactive
O=S1(=O)C=CCN1Cc1cn(Cc2ccccc2)nn1	none
C#CCN(C[C@@H]1[C@@H](OC(=O)NCc2ccc(OC)c(OC)c2)[C@@H](OC(=O)NCc2ccc(OC)c(OC)c2)CN(C(=O)OC(C)C)N1C(=O)OC(C)C)S(=O)(=O)c1ccc(C)cc1	ADAM17 inh 11.2, ADAM10 inh 26.9 | ADAM10 confirm inactive | ADAM17 ctr inactive | ADAM10 ctr 43.2 | ADAM17 confirm 22.1
O=C(NC1CCCCC1)C(c1ccc(C(F)(F)F)cc1)n1c(=O)c(-c2ccccc2)nc2ccccc21 (stereo not drawn)	none
CCOc1ccccc1N/C(=N/c1nc(C)cc(C)n1)NC(=O)Nc1ccc(Cl)c(Cl)c1	none
O=C(Nc1cccnc1)C1CCCN(S(=O)(=O)c2ccccc2)C1 (stereo not drawn)	none
COCCOc1ccc(C(F)(F)F)cc1NC(=O)COC(=O)c1cc([N+](=O)[O-])ccc1N1CCOCC1	ADAM17 inh 8.9, ADAM10 inh 22.0 | ADAM10 confirm inactive | ADAM17 ctr inactive | ADAM10 ctr inactive | ADAM17 confirm 8.9
COc1ccc(C(=O)Nc2nc(-c3cccs3)cs2)cc1	ADAM17 inh 10, ADAM10 inh 21 | ADAM10 confirm inactive | ADAM17 ctr inactive | ADAM10 ctr inactive | ADAM17 confirm inactive
COc1ccc(/C=C(/C(=O)Nc2ccccc2C(=O)NC(C)C)c2ccccc2)cc1	ADAM17 inh 9.6, ADAM10 inh 20.1 | ADAM10 confirm inactive | ADAM17 ctr inactive | ADAM10 ctr inactive | ADAM17 confirm inactive
OCCNc1nc(Nc2ccccc2Oc2ccccc2)nc(N2CCCC2)n1	ADAM17 inh 12, ADAM10 inh 27 | ADAM10 confirm inactive | ADAM17 ctr inactive | ADAM10 ctr 21 | ADAM17 confirm 13
COc1ccc(CN2C(=O)[C@H]3Cc4c([nH]c5ccccc45)C(C)(C)N3C2=O)cc1	ADAM17 inh 8.9, ADAM10 inh 22 | ADAM10 confirm inactive | ADAM17 ctr inactive | ADAM10 ctr 30 | ADAM17 confirm 17
COc1ccc(Cn2cc3c(-c4ccc(F)cc4)nnc-3c3cc(OC)c(OC)cc32)cc1	none
C=CCC[C@H](Cc1ccc(F)cc1)C(=O)OC[C@H](Cc1c[nH]c2ccccc12)NC(=O)[C@@H](CC=C)CC(=O)N(CCO)Cc1ccccc1	ADAM17 inh 14, ADAM10 inh 27 | ADAM10 confirm inactive | ADAM17 ctr inactive | ADAM10 ctr 40 | ADAM17 confirm 20
Cc1ccc(S(=O)(=O)N2C3CCCCC3O[C@H]2CC(=O)c2cccc3ccccc23)cc1 (stereo partly drawn)	none
COc1ccc(CN([C@H](CO)CC(C)C)S(=O)(=O)N(Cc2ccccc2)[C@H](CO)CC(C)C)cc1	ADAM17 inh 23, ADAM10 inh 43 | ADAM10 confirm inactive | ADAM17 ctr inactive | ADAM10 ctr 63 | ADAM17 confirm 35
CC(=O)NC(Cc1ccc(O)cc1)C(=O)NN (stereo not drawn)	none
NC(=NCCc1c[nH]c2ccccc12)NS(=O)(=O)c1ccc(F)cc1	none
Cc1coc2c(C)c3oc(=O)c(CC(=O)N[C@@H](CC(C)C)C(=O)O)c(C)c3cc12	none
Cn1nc(C(C)(C)C)cc1C(=O)N1CCCCC1c1cc(C(=O)Nc2ccc(F)c(Cl)c2)no1 (stereo not drawn)	ADAM17 inh 11.9, ADAM10 inh 20.2 | ADAM10 confirm inactive | ADAM17 ctr inactive | ADAM10 ctr 20.5 | ADAM17 confirm 12.0
Cc1nc(N2CCCCC2C)c2nnn(Cc3ccccc3)c2n1 (stereo not drawn)	none
COC(=O)c1c(NC(NC(=O)C(C)C)C(Cl)(Cl)Cl)sc2c1CCCC2 (stereo not drawn)	ADAM17 inh 10.5, ADAM10 inh 22.1 | ADAM10 confirm inactive | ADAM17 ctr inactive | ADAM10 ctr 25.8 | ADAM17 confirm 15.9
O=C1NC(=O)C(Cc2ccccc2)(c2ccccc2)N1 (stereo not drawn)	none
Cc1ccccc1-c1cc(-c2ccccc2O)n[nH]1	ADAM17 inh 11, ADAM10 inh 24 | ADAM10 confirm inactive | ADAM17 ctr inactive | ADAM10 ctr inactive | ADAM17 confirm 10.0
Fc1ccc(CC2CCN(c3ncnc4sccc34)CC2)cc1	none (no result: KLK7 zymogen act)
C=CCC[C@H](Cc1ccc(F)cc1)C(=O)OC[C@@H](Cc1c[nH]c2ccccc12)NC(=O)[C@@H](CC=C)CC(=O)N(CCO)Cc1ccccc1	ADAM17 inh 15, ADAM10 inh 41 | ADAM10 confirm inactive | ADAM17 ctr inactive | ADAM10 ctr 48 | ADAM17 confirm 23
COc1ccc(C2=NN(S(C)(=O)=O)C(c3cccs3)C2)cc1OC (stereo not drawn)	none
C[C@@H]1ON(C)[C@H]2C[C@H]3c4[nH]c5c(-c6cc(Cl)cc(Cl)c6)cccc5c4CCN3C(=O)[C@@H]12	none
CCCn1c(=O)c2c(nc3n2CCN3Cc2ccco2)n(C)c1=O	none
COc1cc(/C=C2\SC(=S)N(Nc3ncc(C(F)(F)F)cc3Cl)C2=O)ccc1O	ADAM17 inh 12, ADAM10 inh 34 | ADAM10 confirm inactive | ADAM17 ctr inactive | ADAM10 ctr 35 | ADAM17 confirm 19
